Only some compounds are listed: those with a hit (about 12% of all), similar ones and a draw of the others.
Pf growth 48h: Primary qHTS for delayed death inhibitors of the malarial parasite plastid, 48 hour incubation | Potency, µM (top dose mostly 28.7 µM), actives largely listed as inhibitors | 310,000 compounds, 5.9% hits | P. falciparum luciferase growth in erythrocytes, 48 h
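Firefly luciferase activity from engineered P. falciparum reports growth; inhibitors lower the luminescent signal. Cultures contained 2% hematocrit erythrocytes at 0.1% final parasitemia.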
HCV inhibitor: qHTS Assay for Inhibitors of Hepatitis C Virus (HCV); Huh7.5.1 HCVcc-Cre infection, luciferase reporter, 44 h; Potency, µM (titrated, usually from 41.8 µM), actives largely listed as inhibitors; 340,000 compounds, 3.4% hits; AID 651820, 2012
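Reporter virus HCVcc-Cre (~0.5 moi) infects cells exposed to compound; seeding density 1,000 cells/well with 4 h settling beforehand. Luminescence, 15 sec read, taken 44 h post-infection following a 15 min RT substrate incubation.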
Pf growth 96h: Primary qHTS for delayed death inhibitors of the malarial parasite plastid, 96 hour incubation; Potency, µM (top dose mostly 28.7 µM), most hits filed as inhibitors; 320,000 compounds, 6.9% hits; P. falciparum luciferase reporter growth, 96 h; AID 504834, 2011
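Cell-based qHTS: luciferase-tagged P. falciparum in erythrocytes (2% hematocrit, 0.05% parasitemia final) incubated with compounds for 96 hours, 37 C, 5% CO2; luciferase detection reagent then added and luminescence measured.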
AMA1 RON2 block: qHTS for Inhibitors of AMA1-RON; Towards Development of Antimalarial Drug Lead: Primary Screen; AlphaScreen AMA1-biotinylated RON2 peptide binding; AID 720542, 2013; Plasmodium falciparum AMA1 (3D7) - RON2 peptide interaction; 360,000 compounds, 0.2% hits; Potency, µM (doses to about 58.2 µM), hits mostly inhibitors; also: nearly all actives have a fitted effect of over 45% in size
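AMA1 (3D7) with his tag at 25 nM final met compounds first, then biotinylated RON2 peptide at 25 nM; detection used donor plus acceptor beads, 10 µg/mL apiece, read by AlphaScreen after 30 min at room temperature.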
SARS PLpro yeast: qHTS of Yeast-based Assay for SARS-CoV PLP; S. cerevisiae expressing SARS-CoV PLpro, growth rescue; Potency, µM (highest dose often 32.9 µM), hits mostly activators; 330,000 compounds, 0.19% hits; AID 485353, 2010; calls by dose curve; also: nearly all actives have a fitted effect of over 55% in size
NS1 inh: qHTS Assay for Inhibitors of Influenza NS1 Protein Function; Potency, µM (highest dose often 46.1 µM); 270,000 compounds, 0.4% hits; calls by dose curve; also: actives are rising curves; nearly all actives have a fitted effect of over 50% in size
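Growth recovery, yeast-based: influenza A NS1 expressed in S. cerevisiae causes slow growth, and suppressors are detected by OD600. The parent strain without NS1 is used as positive control.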
Each line names hits and unclear results; the compound was inactive in the other large screens. Unless noted, calls follow the shape of the dose curve; as a rule, active = well fitted curve in the direction sought with a large enough effect; inconclusive = small, poorly fitted or top-dose-only effect, or another doubt; inactive = no such curve, though single readings can be large; an effect the other way counts as inactive or inconclusive.

Cc1ccc(C(O)c2ncc(-c3ccccc3C(F)(F)F)[nH]2)cc1F (centres undefined)	none (no result: Pf growth 48h, HCV inhibitor, Pf growth 96h, SARS PLpro yeast, NS1 inh)
COc1cc(OC)c(/C=N/NC(=O)Cn2nc([N+](=O)[O-])cc2C)c(OC)c1	none
Cc1nn(C(=O)c2nn(C)cc2[N+](=O)[O-])c(C)c1Br	none
O=C(COC(=O)c1ccc(F)c([N+](=O)[O-])c1)NC(=O)NCc1ccccc1	HCV inhibitor inconclusive (no result: Pf growth 48h, Pf growth 96h, NS1 inh)
CCOC(=O)N1CCc2c(sc(N)c2C#N)C1	none
O=C(Nc1nc2nc(-c3ccccc3)cc(-c3ccccc3)n2n1)c1ccco1	Pf growth 48h 2.9µM, HCV inhibitor inconclusive (no result: Pf growth 96h)
COCC(C)n1c(-c2ccc3c(c2)NC(=O)CO3)csc1=Nc1ccc(OC(F)F)cc1 (centres undefined)	HCV inhibitor 10µM, Pf growth 96h inconclusive, AMA1 RON2 block inconclusive (no result: Pf growth 48h)
C=CCn1c(O)c(C=Nc2c(C)n(C)n(-c3ccccc3)c2=O)c(=O)[nH]c1=O	none
O=C(OCC(=O)N1CCCCC1)c1cc2ccccc2cc1O	Pf growth 96h 9.3µM
CCN1C(=O)[C@@H]2[C@@H](c3ccc(-c4ccccc4)cc3)N3CCC[C@@]3(C(=O)OC)[C@@H]2C1=O	none (no result: Pf growth 48h, Pf growth 96h, NS1 inh)
O=C(c1noc2c1CCCC2)N1CCC(CO)(Cc2ccccc2Cl)CC1	Pf growth 48h inconclusive
Cn1c(CCN2CCN(c3ccccn3)CC2)nc2cc(NS(=O)(=O)c3ccc(Cl)cc3)ccc21	Pf growth 48h 9.28µM, Pf growth 96h 10.4µM
Cc1cc(C)c(S(=O)(=O)N2CCN(c3ccc([N+](=O)[O-])c(NCC4CCCO4)c3)CC2)c(C)c1 (centres undefined)	HCV inhibitor inconclusive, Pf growth 96h inconclusive, AMA1 RON2 block inconclusive
COC(=O)C1(Cc2ccccc2)NC(c2ccc(F)cc2)C2C(=O)N(C)C(=O)C21 (centres undefined)	none
CCc1cccc(NC(=O)Cn2c(=O)oc3cc(S(=O)(=O)N4CCOCC4)ccc32)c1	HCV inhibitor inconclusive, Pf growth 96h inconclusive, NS1 inh inconclusive (no result: Pf growth 48h)
CCN(CC)S(=O)(=O)c1ccc(N2CCCC2)c(NC(=O)c2ccc(N3CCCC3=O)cc2)c1	Pf growth 48h 13µM, HCV inhibitor inconclusive, Pf growth 96h 12µM (no result: NS1 inh)
CCCCN1CCc2c([nH]c3ccccc23)C1=O	none
O=C(c1ccco1)N(Cc1ccco1)c1ccc(O)cc1	Pf growth 48h inconclusive, Pf growth 96h 9.3µM
CCOC(=O)c1c(CN(C)C)n(-c2ccc(C)cc2)c2cc(Br)c(O)cc12	Pf growth 48h 0.74µM, HCV inhibitor inconclusive, Pf growth 96h 0.33µM
COC(=O)c1cc2occc2n1CC(=O)Nc1ccc(OC)c(OC)c1OC	none (no result: Pf growth 48h)
O=C(COc1ccc(Br)cc1CO)Nc1ccccc1F	HCV inhibitor 25µM
COc1ccccc1OCCCn1cc(C(=O)c2ccco2)c2ccccc21	Pf growth 48h inconclusive, HCV inhibitor 11µM
COc1ccc(NC(=O)C2CCCN(C(=O)Nc3ccc(F)cc3)C2)cc1OC (centres undefined)	none
Cc1cc(-c2ccccc2)nc(N/N=C/c2ccc(O)cc2O)n1	Pf growth 48h inconclusive, HCV inhibitor 10µM
O=C1c2ccccc2C(=O)N1CCC(=O)N1CCCc2ccccc21	none
COc1ccccc1CN1C[C@@H]2C[C@@H](c3cccc(C)c3)N3CCC[C@@]23C1=O	Pf growth 48h inconclusive, Pf growth 96h 10µM
O=C(Nc1ccc2nc(C3CC3)n(Cc3ccc(F)cc3)c(=O)c2c1)c1ccco1	Pf growth 48h 1.85µM, HCV inhibitor 22.4µM, AMA1 RON2 block inconclusive (no result: Pf growth 96h)
O=C(NC(=S)N1CCCc2ccccc21)c1ccccc1	HCV inhibitor inconclusive, Pf growth 96h inconclusive
CCN1C(=O)[C@H]2[C@@H](c3ccc(-c4ccc(C(C)=O)cc4)c(OC)c3)N[C@@](Cc3ccccc3)(C(=O)OC)[C@H]2C1=O	Pf growth 48h 8.3µM, HCV inhibitor inconclusive, Pf growth 96h 9.3µM (no result: NS1 inh)
O=C(COC(=O)c1ccccc1NCCO)Nc1cc(C(F)(F)F)ccc1N1CCOCC1	Pf growth 48h inconclusive, HCV inhibitor inconclusive, Pf growth 96h inconclusive
NC(=O)[C@@H]1CCCN1Cc1nc(Cc2ccccc2Cl)no1	Pf growth 96h 3.7µM
COc1ccc(/C=C/C(=O)NC(=S)NNC(=O)c2cc(OC)c(OC)c(OC)c2)cc1OC	Pf growth 48h inconclusive, HCV inhibitor inconclusive, Pf growth 96h inconclusive
OC(c1cc(-c2ccc(Cl)cc2)nc2ccccc12)C1CCCCN1 (centres undefined)	Pf growth 48h 0.037µM, HCV inhibitor inconclusive, Pf growth 96h 0.052µM
CCOC(=O)c1c(CSC(=N)N)n(C)c2cc(Br)c(OC(C)=O)cc12	Pf growth 48h inconclusive, HCV inhibitor inconclusive
COc1ccc(C(=O)N/N=C(\CCC(=O)O)c2ccc(C(C)(C)C)cc2)cc1OC	none (no result: NS1 inh)
CCn1cc(C(=O)NC(C)C23CC4CC(CC(C4)C2)C3)cn1 (centres undefined)	Pf growth 48h inconclusive, Pf growth 96h 5.2µM, AMA1 RON2 block inconclusive
COc1ccc(CCNC(=O)C2CCN(S(=O)(=O)c3cccc4nonc34)CC2)cc1OC	Pf growth 96h 8.28µM
CC(C)(C)OC(=O)N1CCN(C(=O)c2cccnc2Cl)CC1	none
Cc1cccc(NC(=O)CCNC(=O)c2ccco2)c1C	Pf growth 48h inconclusive
CC(=O)c1ccccc1NS(=O)(=O)c1ccc2c(c1)CC(=O)N2	Pf growth 48h inconclusive, Pf growth 96h 4.65µM (no result: NS1 inh)
CCCn1c(-c2ccc(C(=O)OC)cc2)nc2c1c(=O)[nH]c(=O)n2Cc1ccccc1	none
CCCCCCSc1ccc([C@@H]2[C@H]3C(=O)N(CC)C(=O)[C@H]3[C@]3(C(=O)OC)CCCCN23)cc1OC	none (no result: Pf growth 48h, Pf growth 96h, NS1 inh)
Cc1ccc(/C(O)=C2/C(=O)C(=O)N(CC(=O)O)C2c2ccc([N+](=O)[O-])cc2)cc1 (centres undefined)	Pf growth 96h inconclusive
Cc1cc(-c2ccc(C)c(S(=O)(=O)NCC3CCN(Cc4cccc(F)c4)CC3)c2)on1	Pf growth 48h 9.28µM, HCV inhibitor inconclusive, Pf growth 96h inconclusive
COCCNc1ncnc2c1ncn2[C@H]1CN(Cc2ccco2)C[C@@H](CO)O1	none (no result: Pf growth 48h, HCV inhibitor, Pf growth 96h, SARS PLpro yeast, NS1 inh)
